The assay in a line: qHTS for Inhibitors of ATXN expression: Validation (AID 588378). Further: series mostly up to about 57 µM; nearly all actives have a fitted effect of over 75% in size. An outline of the steps: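 Validation of ATXN2 expression inhibitors uses a cell-based luciferase fusion reporter in HEK293 cells, with 24 h compound exposure and paired viability (fluorescence) and reporter (luminescence) end-point reads.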
A general note: In qHTS, concentration-response curves come from the screen itself.

Inconclusive results are not listed. Activity calls are given as the source filed them. The call rests on the fitted dose curve; in most records, active means well fitted inhibition curve with a large enough effect; inconclusive means small, poorly fitted or top-dose-only effect; inactive means no such curve, though single readings can be large or run the other way.

As for `N[C@@H]1CONC1=O`, the call was inactive. As to `OC(CN1CCC(Cc2ccc(F)cc2)CC1)c1ccc(Cl)cc1` (centres undefined), the result was inactive.

Consider `Cn1cnc([N+](=O)[O-])c1Sc1ncnc2nc[nH]c12`, for which the call was inactive. The result for `N=c1nc(N2CCCCC2)cc(N)n1O` reads “inactive”.

Source of the values: PubChem BioAssay (NCATS).
